Screening results from PubChem.
Shown is part of a subset that was picked to be rich in hits.
GluA2 TARP mod: modulators of AMPA receptor GluA2-stargazin complexes; O88602+P19491; HEK293 GluA2+stargazin, membrane potential dye (FDSS), glutamate EC50; hits were called plate by plate, in both directions; calls only at 30 µM; actives 3.5% (n = 40,000); AID 1259245;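 active means any of four per-well response measures lying three or more SD from its plate-wide compound average, in either direction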
GIRK2 act: GIRK2 channel activators by thallium flux; P48051; HEK293 GIRK2/NPY4 cells, thallium flux fluorescence; activation (% efficacy), % for hits at 37.5 µM; 34,000 tested, under 10 active;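 active means primary screen hit, no activity in plain HEK293 cells, and in GIRK2-only cells above 5% efficacy rising with concentration; inactive means the rest, including fluorescent compounds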;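 further: efficacy is normalized control-subtracted fluorescence 15 s after thallium addition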
Starred values were filed as active, the others as inactive; i = inactive; · = not tested or not shown; + = active, no number.

SMILES | GluA2 TARP mod | GIRK2 act
COc1ccc(NC(=O)Cc2ccc(SC)cc2)cc1 | i | ·
Cc1ccc(S(=O)(=O)CCCC(=O)N(CCN(C)C)c2nc3ccc([N+](=O)[O-])cc3s2)cc1 | + | i
COCCNC(=O)C(=O)NCC1(c2cccs2)CC1 | i | i
O=C(Cc1ccc(F)cc1)Nc1ccc2c(c1)N(C(=O)c1cccs1)CC2 | · | i
Cc1ccc(OCC(=O)N2CCN(c3ccc4nncn4n3)CC2)cc1C | i | i
CCCNC(=O)Cn1nc2c(c1NC(=O)Cc1ccc(OC)c(OC)c1)CSC2 | i | i
O=C(CN1N=NC2C(=O)N(c3ccc(Br)cc3)C(=O)C21)Nc1ccc(F)cc1 (stereo not given) | i | i
COc1ccc(C(=O)NNC(=O)c2ccc(=O)n(Cc3ccccc3)c2)c(OC)c1 | + | i
COc1ccc(NC(=O)Cn2cc(-c3ccc(C)cc3)c(N(C)C)n2)cc1 | i | i
COc1ccc(C)cc1NC(=O)c1cc2c(=O)n3cc(C)ccc3nc2n1Cc1ccccc1 | + | i
Cc1cc(C(F)(F)F)nc(Nc2nc3ccccc3o2)n1 | i | ·
O=C(Cc1c[nH]c2ccccc12)N1CCN(c2ccc(N3CCCC3)nn2)CC1 | + | i
CCOc1cn(-c2ccc(F)cc2)nc1C(=O)N1CCCCC1 | i | i
COc1ccc(C(=O)Nc2ccc(N3CCCC3=O)c(C)c2)cc1 | i | i
CSc1ccc(CC(=O)Nc2ccc(-c3nc4ccccc4[nH]3)cc2)cc1 | i | ·
CCOC(=O)Cc1csc(NC(=O)C2(c3cccs3)CCOCC2)n1 | i | i
CCOc1cn(-c2ccc(F)cc2)nc1C(=O)N1CC(C)CC(C)C1 (stereo not given) | + | i
COc1ccc(C(=O)Nc2cc3c4c(c2)CCN4C(=O)CC3)cc1 | + | i
CSc1ccccc1C(=O)N1CCC(c2cccs2)CC1 | + | i
CSc1ccccc1NC(=O)C(=O)NCC1CCN(Cc2ccco2)CC1 | i | i
O=C(c1ccc2c(c1)OCO2)N1CCN(c2ccc(-c3ccncc3)nn2)CC1 | i | i
CN(C)S(=O)(=O)c1ccc(C(=O)Nc2ccc(OC(F)(F)F)cc2)o1 | + | i
O=C(NCCC(c1ccccc1)c1ccccc1)C(=O)Nc1ccc2c(c1)OCCO2 | i | ·
CC(C)Sc1cccc(C(=O)Nc2sccc2C(N)=O)c1 | + | ·
COc1ccc(C(=O)Nc2nnc(-c3ccc(SC)cc3)o2)cc1OC | i | i
SMILES | GluA2 TARP mod | GIRK2 act
Cc1cc(NC(=O)C(=O)NCC(c2ccccc2)N(C)C)c2ccccc2n1 (stereo not given) | i | i
CN(Cc1nc2ccccc2n1Cc1cccc(Cl)c1)C(=O)c1ccco1 | · | i
O=C(Nc1cccc(N2CCCC2=O)c1)c1c(F)cccc1F | i | i
CCCCOc1ccc(C(=O)Nc2ccc(CC(=O)N3CCCC3)cc2)cc1 | i | i
O=C(CN1CCN(C2c3ccccc3-c3ccccc32)CC1)Nc1cccc(F)c1 | i | ·
O=C(NCc1n[nH]c(=O)c2ccccc12)c1ccc(=O)[nH]c1 | i | i
Cc1ccc2nc(N(Cc3ccccn3)C(=O)Cc3ccc(S(C)(=O)=O)cc3)sc2c1 | i | ·
Cc1ccc(NS(=O)(=O)c2ccc(F)cc2)cc1N1CCCCC1=O | + | i
O=C(/C=C/c1cccc([N+](=O)[O-])c1)N(CCN1CCOCC1)c1nc2ccc(F)cc2s1 | + | ·
Cc1nn(-c2ccc(F)cc2)c2ncc(C(=O)NCCCn3ccnc3)c(Cl)c12 | + | ·
COc1ccc2nc(N(CCN3CCOCC3)C(=O)CSc3ccc(C)cc3)sc2c1 | i | ·
CCn1c(=O)c2c(nc3oc(C)c(C)n32)n(C)c1=O | + | i
Cc1c(C(=O)Nc2cccc(N3CCCC3=O)c2)cccc1[N+](=O)[O-] | + | i
O=C(CSCc1ccccc1)N(Cc1ccco1)c1nc2ccccc2s1 | i | i
CCCCn1c(=O)c2c(nc3n2CC(C)CN3c2cc(C)ccc2OC)n(C)c1=O (stereo not given) | i | ·
O=C(CCn1c(=O)sc2ccccc21)NCCCN1CCOCC1 | i | i
COc1cn(CC(=O)Nc2cc(C)cc(C)c2)c(CSc2nccc(C)n2)cc1=O | i | i
CS(=O)(=O)N1CCCC1C(=O)Nc1nc(-c2ccccc2)cs1 (stereo not given) | i | i
Cc1cc(C)c(S(=O)(=O)Nc2ccc(F)cc2)c(C)c1N(C)S(C)(=O)=O | i | i
Cc1ccc(CN2C(=O)CC(N3CCOCC3)C2=O)cc1 (stereo not given) | i | i
